# In PubChem BioAssay:
# Assay: resazurin metabolic signal in HepG2 cells – cell-based, resazurin fluorescence, 24 h, PK04 Diversity Set, profiling panel (AID 1172); further: test concentration not given here
# Conditions: HepG2 viability, higher = more signal
row,SMILES,z-score
1,CC(CCN1CCCCc2nc(C)c(C)cc21)=NOC[C@@H](C)[C@H](OCc1ccccc1)C(C)C,-0.345
2,COC(=O)CC=C[C@@H](C)[C@@H](C=NO[C@@H]1O[C@H](COC(C)=O)[C@@H](OC(C)=O)[C@H](OC(C)=O)[C@H]1OC(C)=O)OC,0.992
3,CO[C@@H]1COC(=O)[C@H](CCSC)NC(=O)CC=C[C@@H](C)COC(=O)CCC[C@H]1C,1.09
4,CCCNC(=O)OC[C@H]1O[C@H](CCON=C(C)CCC(=O)OC[C@H]2O[C@H](c3ccccc3)C=C[C@@H]2Oc2ccc(OC)cc2)C=C[C@@H]1Oc1ccc(OC)cc1,0.704
5,CCN1C(=O)[C@@H]2[C@H]3C(=CC[C@@H]2C1=O)C1(OCCCO1)[C@H]1O[C@H]1[C@H]3O,-2.61
6,O=C1[C@H]2[C@H]3[C@H](O)[C@H](O)CC(=NOC[C@@H](O)COCc4ccco4)[C@H]3CC[C@H]2C(=O)N1Cc1ccccc1,1.57
7,CO[C@H]1COC(=O)[C@@H](C)COC(=O)[C@H](C)NC(=O)CC=C[C@H]1C,0.926
8,C[C@H]1COC(=O)[C@@H]2CCCN2C(=O)[C@@H](C)COC(=O)[C@H](Cc2ccccc2)NC1=O,0.409
9,COC(=O)CC=C[C@@H](C)[C@H](OCc1cccc(-c2ccccc2)c1)C1CCCCC1,-0.307
10,C=CC[C@@H]1C=C[C@H](ON=C(C)CCC(=O)OC[C@H]2O[C@H](C#Cc3ccccc3)C=C[C@@H]2Oc2ccc(C)cc2)[C@@H](CO)O1,-0.0055
11,CON=C[C@@H](NS(=O)(=O)c1ccc(C)cc1)[C@H](C)C=CCC(=O)OC,0.27
12,CO[C@@H]1COC(=O)CC=C[C@H](C)[C@H](OC)COC(=O)[C@H](C)NC(=O)CC=C[C@H]1C,0.774
13,CC(CCC(=O)OC[C@H]1O[C@H](C#Cc2ccccc2)C=C[C@@H]1Oc1ccc(C)cc1)=NO[C@H](C)c1cn([C@H](CO)Cc2ccccc2)nn1,0.151
14,CCOC(=O)[C@H](Cc1ccccc1)NC(=O)CCC1CC(OC(=O)NCc2cccc3ccccc23)CC2(CCCC(COC(=O)NCC(c3ccccc3)c3ccccc3)O2)O1 (stereo partly specified),0.812
15,CC(C)=CCCC(C)=CCON=C1C[C@@H](O)[C@@H](O)[C@@H]2[C@@H]3C(=O)N(C[C@@H]4CCCO4)C(=O)[C@@H]3CC[C@H]12,0.164
16,COC(=O)[C@H]1O[C@@H](c2c(OC)c(OC)c(C)c(OC)c2OC)[C@H](C)[C@@H](O)[C@H]1C,-0.617
17,COc1ccc(O[C@H]2C=C[C@@H](c3ccccc3)O[C@@H]2COC(=O)CCC(C)=NOC[C@@H](O)[C@H]2O[C@@H]3OC(C)(C)O[C@@H]3[C@H]2O)cc1,0.0784
18,CCOC(=O)[C@H](CC(C)C)NC(=O)CCC1CC(OC(=O)NCCc2ccc(F)cc2)CC2(CCCC(COC(=O)NCC3CCCCC3)O2)O1 (stereo partly specified),1.1

row,SMILES,z-score
1,CC(C)=CCCC(C)=CCON=C1C[C@@H](O)[C@@H](O)[C@@H]2[C@@H]3C(=O)N(C4CCCCC4)C(=O)[C@@H]3CC[C@@H]12,-0.199
2,COC(=O)CC=C[C@@H](C)[C@@H](C=NOC[C@H]1O[C@H](c2ccccc2)C=C[C@@H]1Oc1ccc(OC)cc1)NS(=O)(=O)c1ccc(C)cc1,-0.659
3,CCc1cc2c(nc1CC)CCN(CCC(C)=NO[C@H](C)c1cn([C@@H]3COC[C@H]3O)nn1)C2,-0.51
4,CCOC(=O)NN=C1C[C@@H](O)[C@@H](O)[C@@H]2[C@@H]3C(=O)N(Cc4ccc5c(c4)OCO5)C(=O)[C@@H]3CC[C@H]12,0.514
5,CO[C@H]1COC(=O)CC=C[C@H](C)[C@@H](OC)COC(=O)[C@@H](C)NC(=O)CC=C[C@@H]1C,0.789
6,CO[C@@H]1COC(=O)CC=C[C@@H](C)[C@@H]2C=C[C@H](O)[C@@H](COC(=O)CC=C[C@H]1C)O2,0.807
7,CCOC(=O)[C@H](CC(C)C)NC(=O)CCC1CC(OC(=O)NCCc2ccc(F)cc2)CC2(CCCC(COC(=O)NCCc3ccccc3OC)O2)O1 (stereo partly specified),-0.285
8,CCCNC(=O)OC[C@H]1O[C@H](CCON=C(C)CCN2CCCc3nc(C)c(C)cc32)C=C[C@@H]1Oc1ccc(OC)cc1,0.691
9,CCC(=O)[C@@]1(O)C(=O)N2C(=C3C(=O)OCC[C@@H]31)N(Cc1ccccc1)C(C)=C(C(=O)OC)[C@H]2c1ccccc1,-0.207
10,CC(C)(C)N1C(=O)[C@H]2[C@H]3[C@H](O)C=CC(=O)[C@@H]3CC[C@H]2C1=O,0.136
11,CC(CCN1CCCc2nc(C)c(C)cc21)=NO[C@@H](C)c1cc(-c2c(C)cc(C)cc2C)no1,-0.616
12,C[C@H](ON=C1[C@H]2CCn3c(=O)n(-c4ccccc4)c(=O)n3[C@H]2[C@H](O)[C@@H]2O[C@H]12)c1cn([C@H](CO)Cc2ccccc2)nn1,-0.189
13,CCN1C(=O)[C@H]2[C@H]3[C@H](O)[C@H](O)CC(=O)[C@H]3CC[C@H]2C1=O,-0.195
14,C#CCCCON=C1C[C@@H](O)[C@@H](O)[C@@H]2[C@@H]3C(=O)N(c4ccc(F)cc4F)C(=O)[C@@H]3CC[C@H]12,0.63
15,O=C(NN=C1C[C@@H](O)[C@@H](O)[C@@H]2[C@@H]3C(=O)N(C4CCCCC4)C(=O)[C@@H]3CC[C@@H]12)OCc1ccccc1,-0.141
16,CC(CCN1CCCCc2nc(C)c(C)cc21)=NOC[C@@H](O)COCc1ccco1,-0.862
17,C=CC1=C[C@H](O)[C@@H]2O[C@@H]2C12OCCCO2,0.257
18,CON=C1[C@H]2CCn3c(=O)n(-c4ccccc4)c(=O)n3[C@H]2[C@H](O)[C@@H]2O[C@H]12,0.348
